This is a sample that favours compounds with a hit; in the whole collection about 3.5% have one here.
FBW7 activator: human FBW7 E3 ligase activation, primary screen; AlphaScreen FBW7–phospho-cyclin E peptide binding, activator screen; normalized activity (activation), % at 26.1 µM; 0.13% of 650,000 active; Q969H0; in the data active = normalized activity above about 1.9%;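 note: purified mutant Fbw7 with reduced substrate affinity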
GPR151 ag: activates the human receptor GPR151; Q8TDV0; PathHunter beta-arrestin GPR151 cells, luminescence; activation, % at 11.2 µM; 1% of 650,000 active; in the data active = activation above about 4.9%;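 note: 0% = median of compound wells and 100% = cells with positive control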
Target sequence (Q8TDV0 whole entry, looked up): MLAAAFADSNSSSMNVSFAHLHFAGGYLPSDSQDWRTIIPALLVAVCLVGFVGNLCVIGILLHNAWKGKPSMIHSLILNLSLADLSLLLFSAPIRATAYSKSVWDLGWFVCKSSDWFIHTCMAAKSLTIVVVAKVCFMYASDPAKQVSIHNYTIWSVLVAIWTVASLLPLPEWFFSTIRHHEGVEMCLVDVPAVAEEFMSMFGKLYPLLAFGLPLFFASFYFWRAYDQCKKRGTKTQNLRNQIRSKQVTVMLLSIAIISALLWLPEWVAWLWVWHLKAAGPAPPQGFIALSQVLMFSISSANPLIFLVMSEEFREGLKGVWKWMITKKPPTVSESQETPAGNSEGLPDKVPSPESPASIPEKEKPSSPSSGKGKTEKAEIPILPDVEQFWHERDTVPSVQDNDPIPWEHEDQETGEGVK
TEAD-YAP block: TEAD-YAP interaction inhibition; HEK-TIYL cells, TEAD-Gal4/YAP UAS-luciferase luminescence; inhibition, % at 9.12 µM; 1.4% of 640,000 active; AID 1259422; in the data active = inhibition above about 32%;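 note: 0% = median of test compound wells and 100% = reference inhibitor wells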
MITF inh: human MITF inhibition, primary screen. O75030. AlphaScreen MITF homodimerization, bead proximity signal. inhibition, % at 2.6 µM. 0.91% of 650,000 active. AID 1259374; in the data active = inhibition above about 50%;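 note: 0% = vehicle wells with protein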
MITF inh conf: confirmation of human MITF inhibitors; shares compounds with MITF inh; AlphaScreen MITF homodimerization, biotin/His-MITF beads; inhibition, % at 2.6 µM; 16% of 4,700 active; AID 1259372;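 active = inhibition above a cutoff derived from the DMSO control wells, cut at about 28% in these data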;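 note: 0% = MITF dimer wells with DMSO only; inhibitors lower the bead chemiluminescence by keeping MITF from dimerizing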
AlphaScreen DR: counter-screen: compounds optically interfering with AlphaScreen | shares compounds with MITF inh | AlphaScreen optical interference counterscreen, cell-free | IC50, µM | 6% of 480 active; call rule not given here
AS interf ctr: counter-screen: compounds optically interfering with AlphaScreen; shares compounds with MITF inh; inhibition, % at 2.6 µM; AID 1259376; 7.6% of 4,700 active; LysRS AlphaScreen counterscreen, signal interference, triplicate;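 active = inhibition above a cutoff derived from the DMSO control wells, cut at about 30% in these data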
* hit, by the source's call; · = not tested or not shown.

SMILES	FBW7 activator	GPR151 ag	TEAD-YAP block	MITF inh	MITF inh conf	AS interf ctr	others
CCN1CCN(CCCCOc2ccccc2OC(C)C)CC1	0	4	-4	51*	13	19
COc1cc(/C=N/N=C2\NC(=O)C(CC(=O)O)S2)ccc1OCc1ccc(C)cc1 (configuration not stated)	0	-1	-40	66*	45*	4	AlphaScreen DR=>6.5
O=C(c1ccc2cc[nH]c2c1)N1CCNCC1	0	-2	0	-9	·	·
CC(C)c1ccc2nc(SCC(=O)NCC3CCCO3)c(C#N)cc2c1 (configuration not stated)	0	0	9	66*	11	19
COc1ccc(CCNC(=O)CCn2c(SCC(=O)Nc3cccc(C(F)(F)F)c3)nc3ccccc3c2=O)cc1OC	0	1	4	56*	-9	-2
CC(C)NCC(=O)Nc1c2c(nc3c1CCC3)CCCC2	0	-1	0	75*	1	-3
O=C(Nc1ccc2oc(-c3ccc(I)cc3)nc2c1)c1ccc2c(c1)OCCO2	0	-1	-17	-10	·	·
O=C1CNS(=O)(=O)c2ccccc2N1	1	0	-6	59*	16	13
Clc1ccccc1CN1CCN(C2CCCC2)CC1	0	-1	5	74*	19	16
Cc1ccc(F)c(CN2CCN3C(=O)[C@H](CC(C)C)NC(=O)[C@H]3C2)c1	0	-1	0	19	·	·
O=C(C1CCN(S(=O)(=O)c2cc(Cl)ccc2Cl)CC1)N1CCCCC1	0	0	-9	-2	·	·
COc1ccc(C(=O)CSc2nnc(-c3ccc4c(c3)OCO4)o2)cc1OC	0	0	1	86*	-21	-6
Cc1ccc(OCCN2CCN(C)CC2)c([N+](=O)[O-])c1	0	2	-10	76*	-9	0
Cc1ccc(-c2csc3nc(CN(C)C4CCN(C)CC4)[nH]c(=O)c23)cc1	0	0	-2	59*	0	0
COC(=O)c1sc(NC(=O)CN2CCCCC2C)c(C(=O)OC)c1C (configuration not stated)	0	3	3	59*	1	0
CCOC(=O)c1cn[nH]c1S(=O)(=O)N1CCN(C)CC1	0	1	-7	9	·	·
O=P(CCN1CCCCC1)(CCN1CCCCC1)c1ccccc1	0	2	4	-17	·	·
c1ccc(-c2ccccc2OCCCCN2CCNCC2)cc1	-1	-2	-3	49	·	·
CCOc1ccc(/C=C2\C(=O)ON=C2c2ccccc2)cc1	0	0	-5	6	·	·
O=S(=O)(c1ccc(F)cc1)N1CCCN(Cc2c(F)cccc2F)CC1	0	-1	3	8	·	·
OCC1CCCN1c1nc(NCCc2ccc(O)cc2)c2ncn(-c3ccsc3)c2n1 (configuration not stated)	0	-2	19	6	·	·
CCN(CC)c1ccc(C(c2c(C)[nH][nH]c2=O)c2c(C)[nH][nH]c2=O)cc1	-1	0	10	77*	71*	-2
Cc1ccc(CN2CCC(C(=O)N3CCc4ccccc4C3)CC2)o1	0	2	-7	54*	11	17
Cc1noc(C2CN(C(=O)c3ccc(-n4cccc4)cc3)C2)n1	0	0	3	55*	53*	9	AlphaScreen DR=>6.5
COc1ccc(CN2CCC(N3CC(C)OC(C)C3)CC2)c(OC)c1OC (configuration not stated)	0	1	9	65*	-2	2
SMILES	FBW7 activator	GPR151 ag	TEAD-YAP block	MITF inh	MITF inh conf	AS interf ctr	others
Cc1cc(N=Cc2ccc([N+](=O)[O-])o2)ccc1S(=O)(=O)O	0	0	2	58*	47*	-12	AlphaScreen DR=>6.5
CC(=O)c1ccc(OCCN2CCCCC2)cc1	0	0	-3	32	·	·
CN(C)c1cc(NC(=O)CNC(C)(C)C)c(O)c2c1C[C@H]1C[C@H]3[C@@H](N(C)C)C(=O)C(C(N)=O)=C(O)[C@@]3(O)C(=O)C1=C2O	0	1	-3	78*	60*	-4	AlphaScreen DR=>6.5
COc1ccc(OC)c(CN2CCN(Cc3cccn3C)CC2)c1	0	5	0	63*	1	8
O=C(O)c1cccc(-n2cccc2/C=C\[N+](=O)[O-])c1	0	0	-8	63*	59*	6	AlphaScreen DR=>6.5
CN1CCN(C(=O)c2cccc(N3C(=O)NC4CC3(C)Oc3ccc(Cl)cc34)c2)CC1 (configuration not stated)	0	0	2	4	·	·
COc1cc(CN2CCN(Cc3ccc(F)cc3)CC2)cc2c1OCO2	0	0	6	76*	4	12
CCCC(CCC)c1nc2ccncc2[nH]1	0	4	-5	52*	-1	7
COc1cc(CNC2CCCCC2)cc(OC)c1	0	-1	16	52*	-9	-10
Cn1c(CN2CCN(C(=O)c3cc(=O)c4ccccc4o3)CC2)nc2ccccc21	0	0	9	86*	2	14
CC(=O)NC(=S)NNC(=O)c1ccccc1I	-1	-1	-1	3	·	·
CCOC(=O)c1ccc(NC(=O)CSc2nc3ccccc3c(=O)n2CCc2ccccc2)cc1	0	1	7	14	·	·
CC(=O)Oc1cc(C(=O)OCC(=O)Nc2ccc(C)cc2)cc(OC(C)=O)c1OC(C)=O	0	1	-5	80*	56*	16	AlphaScreen DR=>7
COc1ccc(CN2CCN(Cc3ccccc3C)CC2)c(OC)c1	0	0	10	83*	10	4
CCc1ccc(CN2CCN(Cc3cccc(OC)c3OC)CC2)cc1	0	-1	-5	64*	8	15
N#Cc1c(-c2ccco2)cc(-c2ccco2)nc1N	-1	-1	5	85*	73*	20	AlphaScreen DR=>6.5
N[C@H](Cc1cccc(F)c1)c1nc2ccc(-c3cn[nH]c3)cc2[nH]1	-1	0	-6	10	·	·
COC(=O)c1ccc2c(=O)n(CC3CCCO3)c(SCC(=O)Nc3ccc(C)cc3)nc2c1 (configuration not stated)	0	2	4	0	·	·
O=C(O)c1ccc(-c2nc(-c3ccccc3)c(-c3ccc(C(=O)c4ccccc4)cc3)[nH]2)cc1	0	0	1	5	·	·
O=C(N/N=C/c1cccc(O)c1)C1COc2ccccc2O1 (configuration not stated)	0	1	14	4	·	·
O=C(CCSc1nnc2ccccn12)Nc1ccc(F)cc1	0	0	-3	67*	11	-7
CCc1ccc(NC(=O)CNCC(C)O)cc1 (configuration not stated)	0	2	-9	56*	-16	0
COc1ccccc1-c1cnn2c(N3CCC[C@H]3CO)ccnc12	0	2	-54	5	·	·
